# Source: PubChem BioAssay (National Center for Advancing Translational Sciences (NCATS))
# In the library only some 5.7% were active in any assay of this set; here they are far more common.
# PI4K2A inh = qHTS for small molecular inhibitors of PI4K2A; Phosphatidylinositol 4-kinase type 2-alpha (Homo sapiens), Q9BTU6; purified PI4K2A, ADP-Glo luminescence, 1 h; stronger effect = lower value; activity change, negative = inhibition, % at 76.9 µM; actives 0.13% (n = 420,000); AID 1346378, 2018; in the data active = activity change below about -50%; inconclusive = mostly about -30% to -49%;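 also: -100% = wells without enzyme as full effect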
# Target sequence (Q9BTU6 whole entry, looked up): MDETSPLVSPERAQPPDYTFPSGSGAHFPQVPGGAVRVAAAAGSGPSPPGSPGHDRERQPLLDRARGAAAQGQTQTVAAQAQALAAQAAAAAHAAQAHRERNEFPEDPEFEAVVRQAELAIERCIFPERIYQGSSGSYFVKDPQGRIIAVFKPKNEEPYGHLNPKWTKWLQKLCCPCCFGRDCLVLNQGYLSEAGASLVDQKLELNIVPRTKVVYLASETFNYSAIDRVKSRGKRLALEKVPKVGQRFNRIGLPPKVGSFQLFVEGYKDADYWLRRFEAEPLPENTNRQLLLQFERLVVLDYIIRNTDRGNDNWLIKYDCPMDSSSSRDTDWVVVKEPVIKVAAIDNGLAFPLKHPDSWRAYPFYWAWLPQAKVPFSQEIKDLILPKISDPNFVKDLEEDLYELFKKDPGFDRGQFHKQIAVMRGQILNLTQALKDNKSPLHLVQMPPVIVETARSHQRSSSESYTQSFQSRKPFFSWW
#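 ADP-Glo luminescence measured ADP generated by PI4K2A enzyme (4 ug/mL before mixing) with 1.2 mM PI substrate (pre-mix) and 300 microM ATP (pre-mix). Tris pH7.5 buffer with MgCl2, Triton X-100; 1 h reaction at ambient temperature.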
# KB-3-1 tox = qHTS assay for MDR1-selective chemotherapeutics: Primary screen using the parental adenocarcinoma cell KB-3-1. KB-3-1 viability, CellTiter-Glo ATP luminescence, 72 h. Potency, µM (doses to about 46.1 µM), hits mostly cytotoxic. actives 1.4% (n = 400,000). AID 1347075, 2019; also: potency is read from the fitted curve at half-maximal effect; nearly all actives have a fitted effect of over 60% in size
#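 Using CellTiter-Glo luminescence, growth of non-resistant KB-3-1 adenocarcinoma cells is assessed 72 h after pin-tool compound addition at 37 °C. Normalized responses across the concentration series yield fitted curves.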
# KB-V1 MDR tox = qHTS assay for MDR1-selective chemotherapeutics: Primary screen using the drug-selected MDR subline cells KB-V1; KB-V1 MDR cells viability, CellTiter-Glo, 72 h; Potency, µM (top dose mostly 46.1 µM), usual class: cytotoxic; actives 3.4% (n = 400,000); AID 1347076, 2019; also: potency is read from the fitted curve at half-maximal effect; nearly all actives have a fitted effect of over 60% in size
#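 In this primary screen, KB-V1 cells overexpressing P-gp are incubated with library compounds (lowest to highest concentration) for 72 h at 37 degrees C before a luminescent ATP viability read.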
# A549 viability = Nrf2 qHTS screen for inhibitors: counterscreen for cytotoxicity; A549 ARE-Fluc cells, CellTiter-Fluor viability, 18-24 h; Potency, µM (top dose mostly 46 µM), inactives show top-dose activity change, negative = cytotoxicity, hits mostly inhibitors; actives 0.16% (n = 390,000); also: potency is read from the fitted curve at half-maximal effect
#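 A549 ARE-Fluc cells in 5% FBS OPTI-MEM, 5000 cells/well, rested 2 h then exposed to compounds in concentration-response for 18-24 h at 37 °C. Viability by CellTiter-Fluor fluorescence (Ex 405/Em 525) after 30 min; luciferase luminescence (BugLite, 15 min, RT) read afterwards.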
# Nrf2 block = Nrf2 qHTS screen for inhibitors; A549 ARE-Fluc reporter, luciferase luminescence, 18-24 h; Potency, µM (doses to about 46 µM), without a hit: at the top dose activity change, negative = inhibition, usual class: inhibitors; actives 2.1% (n = 360,000); also: potency is read from the fitted curve at half-maximal effect; nearly all actives have a fitted effect of over 60% in size
#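 In this cell-based qHTS, ARE-driven firefly luciferase in A549 cells reports Nrf2 activity; the luminescent signal after BugLite lysis is the measured value, with a prior CellTiter-Fluor read for cell health.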
# Giardia killer = Small Molecules that selectively kill Giardia lamblia: qHTS. Giardia lamblia trophozoite viability. activity change, % at 7.66 µM, hits read low. actives 0.15% (n = 340,000). AID 540267, 2011; in the data active = activity change below about -80%; inconclusive = between about -30% and that limit;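 also: parasites exposed to compound for two days anaerobically before the ATP read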
#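 Giardia trophozoites, 100 cells per well, were exposed to compounds for 48 hrs at 37 deg C under anaerobic conditions; viability was then read as ATP content by bioluminescence after 15-30 min at room temperature.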
# Numbers without * were called inactive; i = inactive; ? = inconclusive; · = no result given; ! = not active in a repeat; [ ] = dose if it differs, or a comment. Unless noted, calls follow the shape of the dose curve; as a rule, active = well fitted curve in the direction sought with a large enough effect; inconclusive = small, poorly fitted or top-dose-only effect, or another doubt; inactive = no such curve, though single readings can be large; an effect the other way counts as inactive or inconclusive. Unless noted, % is scaled to controls: 0 for no effect and ±100 for the full control effect.
SMILES,PI4K2A inh,KB-3-1 tox,KB-V1 MDR tox,A549 viability,Nrf2 block,Giardia killer
COC(=O)[C@]12C[C@H](CC(=O)NCCC(C)C)C(=O)N(Cc3ccc(Cl)cc3Cl)C1=C[C@H](C1CCCC1)O[C@@H]2C,-3,·,·,·,·,·
O=C(C[n+]1ccc2ccccc2c1)c1ccccc1,-8,i,i,-2%,1%,-6
Cc1ccc(S(=O)(=O)N2c3ccc(F)cc3C[C@H]2CSc2ccccc2)cc1,6,·,·,·,·,·
CCN(CC)S(=O)(=O)c1cccc(C(=O)OCC(=O)c2ccc3c(c2)OCCO3)c1,-3,i,13µM*,3%,13%,-17
CC1(C)CC(NNCCC#N)=CC(=[N+]2CCCC2)C1,-5,i,i,-7%,13%,17
COc1cccc(/C=N/NC(=O)c2c(-c3ccccc3)noc2C)c1OC,0,i,i,3%,-2%,-12
COn1c(SCc2cccc(Cl)c2)nc2ccccc2c1=O,4,?,16µM*,-18%,-20%,-5
CN(C)c1oc(-c2ccc(OCc3ccccc3)cc2)nc1C#N,-3,i,21µM*,5%,20%,5
Cc1cccc(S(=O)(=O)c2c(N)n(Cc3ccco3)c3nc4ccccc4nc23)c1,-9,?,18µM*,-19%,?,-15
COc1cc(-c2cc3nc(NCCOc4ccccc4)ccn3n2)cc(OC)c1OC,6,?,16µM*,·,·,·
Cc1cccc(C)c1Cn1c(C)c(C(=O)NCc2ccc(C#N)cc2)sc1=O,5,?,18µM*,·,·,·
O=C(c1ccc2ncsc2c1)N1CCN(c2nc3ccccc3s2)CC1,1,?,7.3µM*,-19%,18µM*,7
O=S(=O)(c1ccccc1)c1cnc(-c2cccnc2)nc1-c1ccc(Cl)cc1Cl,3,?,i,-3%,?,7
FC(F)(F)c1cccc(Cn2nnnc2-c2ccc(Cl)cc2)c1,-2,?,15µM*,4%,·,-10
COc1ccccc1NC(=O)c1nc(SCc2ccccc2F)ncc1Cl,·,i,i,·,·,·
Cc1ccc(C(=O)Nc2sc3c(c2C(=O)NCc2ccco2)CCCC3)cc1,4,i,i,?,?,20
O=C(NCc1ccco1)O[C@@H]1CC[C@@]23CCCN2C(=O)CCC[C@H]3C1,3,·,·,·,·,·
COc1ccccc1NC(=O)OC1CC2CC1[C@H]1CCCCN1[C@H]2C (some centres undefined),-2,·,·,·,·,·
O=C(Nc1ccn(Cc2c(F)c(F)cc(F)c2F)n1)c1ccc(COc2ccccc2Cl)cc1,12,i,i,3%[1.84 µM],21µM*,-12
Cn1c(CN2CCN(c3ccc(Cl)cc3)CC2)nc2ccccc21,6,i,18µM*,2%,?,24
Cc1cc(-c2ccc(C(C)C)c(S(=O)(=O)N3CCC(C)CC3)c2)on1,-2,21µM*,i,8%,7%,-3
COc1cc(/C=C/C(=O)Nc2cccc(S(=O)(=O)N3CCOCC3)c2)ccc1OCC#N,-3,i,i,-9%,15µM*,-23
COC(=O)CN1CC(=O)c2ccccc2S1(=O)=O,·,·,·,0%,17%,-7
COC(=O)Nc1ccc2c(c1)ncn2C1CCCCC1,-4,i,i,0%,?,-5
COc1ccc(OC)c(S(=O)(=O)N2CCCCC2C(=O)N2CCN(c3ccccc3F)CC2)c1 (centres undefined),-2,·,·,·,·,·
SMILES,PI4K2A inh,KB-3-1 tox,KB-V1 MDR tox,A549 viability,Nrf2 block,Giardia killer
COc1ccc2c(c1OC)C(=O)N1c3ccccc3C(=O)N(Cc3ccco3)C21 (centres undefined),·,i,?,-13%,0%,5
CCOc1ccccc1CNC(=O)C1CCCN(c2nnc(C)c3c(C)n(-c4ccccc4)nc23)C1 (centres undefined),-3,?,?,?,23µM*!,0
COc1ccc(O)c(-c2nc3ccccc3c(=O)n2Cc2ccccc2)c1,·,·,·,-8%,15%,·
COc1ccc(-n2nnnc2S(=O)(=O)Cc2ccc(C(=O)O)cc2)cc1,64,i,i,0%,?,-5
O=C(Nc1ccc(Br)cc1Cl)c1cnn2c1NC(=C1CC1)C=C2C(F)F,·,i,i,·,·,·
Cc1cccc(C2C=C(c3ccc(C)c(C)c3)Nc3nnnn32)c1 (centres undefined),-6,21µM*,?,-1%,·,·
C#CCN1CC(N(C)CCOC(=O)c2ccc(OC)c(OC)c2)CS1(=O)=O (centres undefined),-2,·,·,·,·,·
O=C(COc1ccc(Cl)cc1)c1ccc(O)cc1O,-1,i,i,-15%,7.3µM*,-12
CCc1ccc(C(=O)Nc2ccc(OC)c(S(=O)(=O)N3CCCCC3)c2)cc1,1,?,i,-11%,7.3µM*,-2
Cc1csc2c(N3CCC(C(=O)O)CC3)ncnc12,0,i,i,-18%,-4%,-11
COc1ccc2ncnc(NCc3cccs3)c2c1-c1ccc2c(c1)OCO2,·,?,i,-19%,?,·
O=C(CC12CC3CC(CC(C3)C1)C2)N/N=C/c1ccc([N+](=O)[O-])o1,-9,i,i,1%,?,-94*
